Results taken from PubChem BioAssay.
Activity calls are given as the source filed them.

Assays:
[1] = test system: Plasmodium falciparum Sir2 (PF13_0152, Sir2A); experiment: pfSir2 binders on small-molecule microarrays, primary screen, biochemical, small-molecule microarray, 635 nm fluorescence (AID 1098); settings: small-molecule microarray binding, fluorescence 635 nm; higher = more signal;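 further: score merges spot fluorescence intensity with its signal-to-noise ratio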
[2] = small-molecule microarray binders of probe aDKK1, primary screen, biochemical, biotinylated probe, 635/667 nm fluorescence (AID 1099); settings: higher = more signal;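 further: score merges 667nm spot fluorescence with signal to noise across triplicate slides; reference of the scale not given here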
[3] = small-molecule microarray binders of probe aCHRDL2, primary screen, biochemical, biotinylated probe, 635/667 nm fluorescence (AID 1100); settings: higher = more signal
[4] = splicing luciferase reporter signal modulators, primary screen, spliceosome inhibition project, cell-based, HEK293, splice +/- reporter (AID 1101); settings: luminescence, 24 h, higher = more signal, called active from +8 up or from −8 down;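 further: HEK293 cells carrying a splicing-competent luciferase reporter gene; test concentration not given here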
[5] = biological target: Fibroblast growth factor 10 (Homo sapiens) (UniProt O15520); experiment: FGF10 binders on small-molecule microarrays, primary screen, biochemical, small-molecule microarray, 635 nm fluorescence (AID 1102); settings: FGF10 binding, fluorescence 635 nm, higher = more signal
Fibroblast growth factor 10 (Homo sapiens), sequence (O15520 whole entry, looked up): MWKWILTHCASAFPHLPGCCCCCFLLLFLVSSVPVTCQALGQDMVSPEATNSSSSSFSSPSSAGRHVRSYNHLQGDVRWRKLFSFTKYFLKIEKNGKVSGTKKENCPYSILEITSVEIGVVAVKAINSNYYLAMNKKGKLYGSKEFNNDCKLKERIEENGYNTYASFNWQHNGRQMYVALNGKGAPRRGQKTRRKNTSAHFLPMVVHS

[6] = test system: glycogen synthase kinase-3 (GSK3A per assay name; protocol says GSK3B); experiment: GSK3 binders on small-molecule microarrays, primary screen, biochemical, small-molecule microarray, 635 nm fluorescence, GSK3A (AID 1103); settings: small-molecule microarray binding, fluorescence 635 nm; higher = more signal; further: the record names both GSK3A and GSK3B
[7] = biological target: Epidermal growth factor receptor (Homo sapiens) (UniProt P00533); experiment: EGFR binders on small-molecule microarrays, primary screen, biochemical, small-molecule microarray, 635 nm fluorescence (AID 1104); settings: EGFR binding, higher = more signal;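 further: score merges 667 nm emission intensity with spot signal to noise over triplicate slides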
Epidermal growth factor receptor (Homo sapiens), sequence (P00533 whole entry, looked up): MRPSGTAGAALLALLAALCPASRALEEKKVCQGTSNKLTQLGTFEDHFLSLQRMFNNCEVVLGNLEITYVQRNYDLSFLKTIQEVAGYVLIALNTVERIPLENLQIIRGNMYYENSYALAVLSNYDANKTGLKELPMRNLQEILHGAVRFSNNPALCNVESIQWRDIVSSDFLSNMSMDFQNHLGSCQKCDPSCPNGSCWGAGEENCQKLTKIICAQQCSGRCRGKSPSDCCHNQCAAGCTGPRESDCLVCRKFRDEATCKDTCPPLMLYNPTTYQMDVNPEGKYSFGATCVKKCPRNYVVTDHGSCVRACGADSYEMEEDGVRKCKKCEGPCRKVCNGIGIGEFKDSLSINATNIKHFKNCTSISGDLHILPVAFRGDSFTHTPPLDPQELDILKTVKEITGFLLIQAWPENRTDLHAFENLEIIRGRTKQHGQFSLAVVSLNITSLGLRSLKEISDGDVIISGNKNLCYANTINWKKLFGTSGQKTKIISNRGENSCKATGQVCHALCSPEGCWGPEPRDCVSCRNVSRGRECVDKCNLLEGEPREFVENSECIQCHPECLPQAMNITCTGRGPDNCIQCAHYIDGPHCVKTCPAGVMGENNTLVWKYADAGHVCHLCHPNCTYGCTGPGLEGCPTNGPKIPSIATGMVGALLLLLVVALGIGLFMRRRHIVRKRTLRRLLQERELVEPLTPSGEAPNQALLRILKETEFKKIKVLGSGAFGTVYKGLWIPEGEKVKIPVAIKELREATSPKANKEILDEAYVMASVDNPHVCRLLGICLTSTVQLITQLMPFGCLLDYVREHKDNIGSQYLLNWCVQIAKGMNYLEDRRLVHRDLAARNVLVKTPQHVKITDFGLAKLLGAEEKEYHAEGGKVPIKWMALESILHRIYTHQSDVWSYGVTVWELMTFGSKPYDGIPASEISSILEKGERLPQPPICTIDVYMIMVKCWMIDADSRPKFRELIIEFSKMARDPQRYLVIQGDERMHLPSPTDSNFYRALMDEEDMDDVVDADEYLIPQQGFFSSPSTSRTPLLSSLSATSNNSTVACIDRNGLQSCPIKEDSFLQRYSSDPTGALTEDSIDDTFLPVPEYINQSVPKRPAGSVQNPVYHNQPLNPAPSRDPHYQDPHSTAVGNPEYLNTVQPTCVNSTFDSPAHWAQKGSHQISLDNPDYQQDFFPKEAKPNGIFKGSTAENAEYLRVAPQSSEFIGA

[8] = biological target: Follistatin-related protein 3 (Homo sapiens) (UniProt O95633); experiment: FSTL3 binders on small-molecule microarrays, primary screen, biochemical, small-molecule microarray, 635 nm fluorescence (AID 1105); settings: FSTL3 binding, higher = more signal;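 further: score merges emission near 667 nm and signal to noise per printed spot across three slides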
Follistatin-related protein 3 (Homo sapiens), sequence (O95633 whole entry, looked up): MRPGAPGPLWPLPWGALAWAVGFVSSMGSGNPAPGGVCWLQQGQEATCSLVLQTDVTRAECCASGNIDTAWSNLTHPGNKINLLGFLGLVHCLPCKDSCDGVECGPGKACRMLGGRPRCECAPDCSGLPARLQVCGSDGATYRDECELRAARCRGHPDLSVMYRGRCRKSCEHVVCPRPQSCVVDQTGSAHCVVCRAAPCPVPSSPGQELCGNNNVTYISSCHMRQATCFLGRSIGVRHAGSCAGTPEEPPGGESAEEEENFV

[9] = biological target: Dickkopf-related protein 1 (Homo sapiens) (UniProt O94907); experiment: DKK1 binders on small-molecule microarrays, primary screen, biochemical, small-molecule microarray, 635 nm fluorescence scan (AID 1106); settings: DKK1 binding, higher = more signal;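 further: score merges emission near 667 nm with signal to noise over three replicate slides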
Dickkopf-related protein 1 (Homo sapiens), sequence (O94907 whole entry, looked up): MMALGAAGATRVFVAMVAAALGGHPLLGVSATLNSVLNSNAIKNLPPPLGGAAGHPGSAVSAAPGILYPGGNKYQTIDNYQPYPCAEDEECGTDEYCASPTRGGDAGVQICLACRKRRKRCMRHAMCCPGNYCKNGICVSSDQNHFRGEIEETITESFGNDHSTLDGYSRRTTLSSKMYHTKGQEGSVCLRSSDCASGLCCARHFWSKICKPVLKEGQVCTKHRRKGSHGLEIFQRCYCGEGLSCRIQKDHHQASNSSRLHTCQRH

[10] = test system: Inhibin beta A chain (activin A); experiment: INHBA (activin A) binders on microarrays, primary screen, biochemical, small-molecule microarray, 635 nm fluorescence scan (AID 1107); settings: small-molecule microarray binding, higher = more signal;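 further: mouse activin A protein probed at 4.33 µg/mL on printed slides; score merges bound-protein fluorescence near 667 nm with spot signal-to-noise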

| Structure (SMILES) | composite z-score [1] | composite z-score [2] | composite z-score [3] | z-score [4] | composite z-score [5] | composite z-score [6] | composite z-score [7] | composite z-score [8] | composite z-score [9] | composite z-score [10] |
| --- | --- | --- | --- | --- | --- | --- | --- | --- | --- | --- |
| C[C@@H](ON=C1[C@H]2CCn3c(=O)n(-c4ccccc4)c(=O)n3[C@H]2[C@H](O)[C@@H]2O[C@H]12)c1cn([C@@H]2COC[C@H]2O)nn1 | 0.507 | -0.235 | -0.511 | 0.413 (inactive) | 0.31 | 0.555 | 0.702 | 0.51 | 0.446 | 0.0788 |
| COc1cccc([C@H]2Oc3ccc(OC)cc3C(=NOC[C@@H](C)[C@H](OCc3ccccc3)C(C)C)[C@@H]2O)c1 | -0.0088 | 0.197 | 0.101 | -0.171 (inactive) | 0.325 | 0.332 | -0.168 | 0.242 | 0.304 | 0.0185 |
| CCOC(=O)NN=C1C[C@@H](O)[C@@H](O)[C@@H]2[C@@H]3C(=O)N(Cc4ccc5c(c4)OCO5)C(=O)[C@@H]3CC[C@H]12 | 0.263 | -0.238 | -0.233 | 0.346 (inactive) | 0.0798 | -0.566 | -0.0894 | -0.199 | -0.108 | 0.0787 |
| Cc1cc2c(nc1C)CCCN2CC(O)CN1CCCc2nc(C)c(C)cc21 | 0.264 | 0.125 | 0.258 | -0.153 (inactive) | 0.92 | 0.388 | 0.36 | 0.552 | 0.536 | 1.17 |
| CC(C)C[C@H](NC(=O)CCC1CC(OC(=O)NCc2cccc3ccccc23)CC2(CCCC(COC(=O)NCc3ccccc3)O2)O1)C(=O)NCC(c1ccccc1)c1ccccc1 (stereo not given in full) | 0.683 | -0.0553 | -0.304 | 0.536 (inactive) | 1.26 | 0.91 | 0.667 | 1.12 | 0.861 | -0.156 |
| COc1ccc(O[C@H]2C=C[C@@H](c3ccccc3)O[C@@H]2COC(=O)CCC(C)=NOC(C)CN2CCCc3nc(C)c(C)cc32)cc1 (stereo not given in full) | 0.817 | -0.176 | -0.433 | 0.063 (inactive) | 0.753 | 1.03 | 0.517 | 0.889 | 0.524 | 0.465 |
| COC(=O)CC=C[C@@H](C)[C@@H](C=NO[C@@H]1O[C@H](COC(C)=O)[C@@H](OC(C)=O)[C@H](OC(C)=O)[C@H]1OC(C)=O)OC | -0.225 | -0.194 | -0.463 | 0.869 (inactive) | -0.481 | -0.757 | 0.383 | -0.4 | -2.27 | -2.01 |
| CCCCC#C[C@@H]1C=C[C@H](OC(C)=O)[C@@H](COC(C)=O)O1 | 0.483 | -0.228 | -0.595 | 1.07 (inactive) | 0.46 | 0.244 | 0.137 | 0.44 | 0.124 | 0.589 |
| COC(=O)[C@@H]1CC[C@H](C)[C@@H](c2ccc(C)cc2)N1C(=O)c1ccc(C=NO[C@@H]2O[C@H](COC(C)=O)[C@@H](OC(C)=O)[C@H](OC(C)=O)[C@H]2OC(C)=O)cc1 | 0.32 | -0.254 | -0.393 | -1.56 (inactive) | 0.666 | 0.798 | 0.323 | 0.92 | 0.374 | -0.059 |
| CCOC(=O)[C@H](Cc1ccccc1)NC(=O)CCC1CC(OC(=O)NCCc2ccc(F)cc2)CC2(CCCC(COC(=O)NCCCN3CCCC3=O)O2)O1 (stereo not given in full) | 0.844 | -0.257 | -0.802 | -1.79 (inactive) | 0.767 | 0.843 | 0.478 | 0.69 | 0.493 | -0.103 |
| CCOC(=O)[C@H](CC(C)C)NC(=O)CCC1CC(OC(=O)NCc2cccc3ccccc23)CC2(CCCC(COC(=O)NCCOC)O2)O1 (stereo not given in full) | 0.546 | -0.164 | -0.401 | -1.8 (inactive) | 0.799 | 1.3 | 0.412 | 1.17 | 0.358 | -0.0748 |
| CC(=O)OC[C@H]1OC(ON=CC[C@@H]2C=C[C@H](OC(C)=O)[C@@H](COC(C)=O)O2)[C@H](OC(C)=O)[C@@H](OC(C)=O)[C@@H]1OC(C)=O (stereo not given in full) | 0.119 | -0.0393 | 0.265 | 0.632 (inactive) | 0.384 | 0.0032 | 0.261 | -0.368 | -0.416 | -2.75 |
| C[C@@H](c1ccccc1)N1C(=O)[C@H]2[C@H]3[C@H](O)[C@H](O)CC(=O)[C@H]3CC[C@H]2C1=O | -0.417 | -0.338 | -0.489 | 0.282 (inactive) | 0.526 | 0.523 | 0.202 | 0.548 | 0.491 | -0.0854 |
| CO[C@H]1COC(=O)CC=C[C@@H](C)[C@H](NS(=O)(=O)c2ccc(C)cc2)COC(=O)CCC[C@@H]1C | 0.684 | -0.233 | -0.689 | -0.679 (inactive) | 0.366 | 0.22 | 0.484 | 1.04 | 1.53 | 0.9 |
| Cc1ccc(S(=O)(=O)n2c3ccccc3c3nnc(C(=O)c4ccccc4)nc32)cc1 | -0.0568 | -0.153 | -0.22 | -1.04 (inactive) | 0.328 | 0.0643 | 0.494 | 0.511 | 0.563 | 0.546 |
| CC(CCN1CCCc2nc(C)c(C)cc21)=NOC(C)CN1CCCCc2nc(C)c(C)cc21 (stereo not given) | 1.16 | 0.0616 | -0.271 | 0.322 (inactive) | 1.14 | 1.28 | 1.2 | 1.42 | 1.18 | 1.43 |
| CC(C)(C)N1C(=O)[C@H]2[C@H]3[C@H](O)[C@H](O)CC(=O)[C@H]3CC[C@H]2C1=O | 0.0159 | -0.282 | -0.674 | -0.432 (inactive) | 0.287 | 0.694 | 0.456 | 0.426 | 0.624 | -0.167 |
